Experimental data reported in PubChem BioAssay (NCI).
This is part of a sample that, as a whole, favours compounds with a hit. Of some 79,000 tested, about 15% had one in any assay. Rule as the data show it: active = growth inhibition above about 70%; inactive = the rest. Where a SMILES comes first, the peptide text is derived from it. The star is where a group is joined. Cbz = O=C(OCc1ccccc1)*

Assays:
[1] = NCI Yeast Anticancer Drug Screen. Data for the rad50 strain (AID 155);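 also: 0% = growth of vehicle-only cultures of the same strain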; settings: S. cerevisiae rad50 strain growth inhibition, active compounds read high; at 50.0 µM unless noted
In short: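 Readout: growth inhibition relative to vehicle-treated cultures. Compound exposure was carried out in a genetically defined yeast strain deficient in DNA damage repair.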

[2] = NCI Yeast Anticancer Drug Screen. Data for the mec2-1 strain (AID 157); settings: S. cerevisiae mec2-1 strain, active compounds read high; at 50.0 µM unless noted
In short: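 Each compound was tested on mec2-1 yeast, a strain altered in DNA damage repair or cell cycle control. Growth inhibition is reported relative to vehicle.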

[3] = NCI Yeast Anticancer Drug Screen. Data for the sgs1 mgt1 strain (AID 161);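 also: 0% = growth of cultures given vehicle only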; settings: S. cerevisiae sgs1 mgt1 strain, active compounds read high; at 50.0 µM unless noted
In short: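 Test agents were incubated with a DNA-repair-mutant yeast strain. Growth was then read and compared against vehicle-treated controls.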

[4] = NCI Yeast Anticancer Drug Screen. Data for the cln2 rad14 strain (AID 165);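 also: 0% = growth equal to vehicle treated cultures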; settings: S. cerevisiae cln2 rad14 strain, active compounds read high; at 50.0 µM unless noted
In short: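 Test compounds were added to cln2 rad14 yeast cultures; inhibition of growth was then determined by comparison with vehicle treatment.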

[5] = NCI Yeast Anticancer Drug Screen. Data for the bub3 strain (AID 167); settings: S. cerevisiae bub3 mutant strain, active compounds read high; at 50.0 µM unless noted
In short: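 Readout: yeast growth inhibition, expressed relative to vehicle-only wells. The test organism is a mutant strain from a panel with lesions in DNA repair or checkpoint genes.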

[6] = NCI Yeast Anticancer Drug Screen. Data for the mlh1 rad18 strain (AID 175); settings: S. cerevisiae mlh1 rad18 strain growth inhibition, active compounds read high; at 50.0 µM unless noted
In short: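 Inhibition values reflect reduced growth of mutant yeast versus vehicle-treated controls following compound exposure; the mutations affect DNA damage repair.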

Measured: growth inhibition

COC(=O)C(CC(C)C)NC(=O)C(CC(N)=O)NC(=O)C(NC(=O)OCc1ccccc1)C(C)C (stereo not drawn) (Cbz-Val-Asn-Leu-OMe; configuration not given here)
inactive: [1] 38.1% | [2] 24.5% | [3] 8.9% | [4] 14.7% | [5] 9.3% | [6] 36.5%

O=C(O)C1(F)CC1(c1ccccc1)c1ccccc1 (stereo not given)
inactive: [1] -4.7% | [2] 9.7% | [3] 14.5% | [4] -38.2% | [5] 5.6% | [6] -7.8%

CC1(C)CC(=O)C(/C=N/C(=S)Nc2ccc(S(N)(=O)=O)cc2)=C(O)C1
inactive: [1] -41.5% | [2] -68.5% | [3] -23.8% | [4] -8.55% | [5] -16.6% | [6] -30.4%

CC(=O)OC1C(Br)CCCC1Br (stereo not given)
inactive: [1] -26% | [2] 4.25% | [3] 1.75% | [4] 1.9% | [5] 0.45% | [6] 15.8%

CC(=O)Nc1ccc(S(=O)(=O)O)c(OC(C)=O)c1
inactive: [1] 20.8% | [2] -7.2% | [3] 9.85% | [4] -11.8% | [5] 7.35% | [6] 19.1%

C/C(=C(/C)c1ccc(O)cc1)c1ccc(O)cc1
inactive: [1] -9.8% | [2] -23.8% | [3] 16.3% | [4] 9.05% | [5] 45.9% | [6] 2.7%

CCCCCCCCC(O)C#CC(O)CCCCCCCC (stereo not given)
inactive: [1] -18% | [2] -20.9% | [3] -5.6% | [4] -12.9% | [5] -12.6% | [6] -8.85%

CCN(CC)C(=O)c1c(Cl)cc(N(CC)CC)oc1=O
inactive: [1] -21.7% | [2] -11.8% | [3] -42% | [4] -23.5% | [5] -41.1% | [6] -54.5%

COCCCC(=O)CNC(C)C
inactive: [1] -5.05% | [2] -42.1% | [3] -8.75% | [4] -15.4% | [5] -21.1% | [6] -14.4%

Oc1ccccc1/C=N\N=C\NN/C=N/N=C/c1ccccc1O
inactive: [1] -8.1% | [2] -0.75% | [3] -4% | [4] 13.8% | [5] 6.4% | [6] 5.55%

O=C(c1ccccc1)C1(c2ccccc2)OC1(C(=O)c1ccccc1)c1ccccc1 (stereo not given)
inactive: [1] 15.4% | [2] -4.75% | [3] 7.5% | [4] -7.65% | [5] -3.3% | [6] 4.2%

CC1=C(C)C(C#N)(C(=O)CBr)C(=N)O1 (stereo not given)
inactive: [1] 37.4% | [2] 28.1% | [3] 44% | [4] 0% | [5] 33.1% | [6] 68.2%

Cc1cn(C2CC3C(COC(c4ccccc4)N3O)O2)c(=O)[nH]c1=O (stereo not given)
inactive: [1] 0.1% | [2] -8.65% | [3] 21.2% | [4] 2.7% | [5] -2.95% | [6] 7.15%

CCOC(=O)Nc1ccc(F)cc1C
inactive: [1] 14.8% | [2] 5.3% | [3] -7.55% | [4] -4% | [5] 7.3% | [6] -1%

CN(C(=O)Nc1ccccc1)c1ccc(O)cc1
inactive: [1] 19.4% | [2] -8.55% | [3] -16.4% | [4] -11.9% | [5] -11.9% | [6] 12.7%

NC1CCCC2CCC(N)C12 (stereo not given)
inactive: [1] 17.9% | [2] 15.6% | [3] 20.8% | [4] 24.6% | [5] 10.7% | [6] 20.2%

CN1CCN(C2c3ccccc3OC(C)(C)C2O)CC1 (stereo not given)
inactive: [1] -23.9% | [2] -14% | [3] -14.8% | [4] -25.8% | [5] -15.7% | [6] 8.8%

N#Cc1c(-c2ccc(Cl)cc2)c(-c2ccc(Cl)cc2)nn(CCOC(=O)CCC(=O)OCCn2nc(-c3ccc(Cl)cc3)c(-c3ccc(Cl)cc3)c(C#N)c2=O)c1=O
inactive: [1] -11.7% | [2] 8.95% | [3] 5.5% | [4] -24.4% | [5] 4.75% | [6] 26.4%

O=C(O)CC1NC(/C(=C/c2ccccc2O)NC(=O)c2ccccc2)OC1=O (stereo not given)
inactive: [1] -1.5% | [2] -5.85% | [3] 15.5% | [4] -5.95% | [5] 15.2% | [6] -28.7%

CN(C)CC=C(c1ccccc1)c1ccccc1
inactive: [1] -11.9% | [2] -16.4% | [3] -3.3% | [4] -4.05% | [5] -8.85% | [6] 6.6%

CCN(CC)Cc1cc(O)ccc1NCCCNc1ccnc2cc(Cl)ccc12
inactive: [1] 49.4% | [2] 11.1% | [3] 40.1% | [4] 16.4% | [5] -7.05% | [6] 12.1%

Clc1ccccc1Br
inactive: [1] 2.85% | [2] -11.2% | [3] 4.65% | [4] 0.55% | [5] 2.25% | [6] -8.3%

O=C(/C(Cl)=N/O)c1ccc(O)c(O)c1
inactive: [1] 30.3% | [2] 14.8% | [3] 18.2% | [4] 24.6% | [5] 47.2% | [6] 19.9%

O=C(O)c1cccc(C(=O)O)c1Sc1ccccc1
inactive: [1] 1.9% | [2] 1.9% | [3] 5.75% | [4] 11.3% | [5] -0.1% | [6] 12.1%

CC(=O)OC[C@H](O)[C@@]1(O)CC[C@H]2[C@@H]3CCC4=CC(=O)C=C[C@]4(C)[C@H]3[C@@H](O)C[C@@]21C
inactive: [1] 33.2% | [2] 14.9% | [3] 23.9% | [4] 1.15% | [5] 41.6% | [6] 27%

CC(C)(O)CCNc1ncnc2c1ncn2C1OC(CO)C(O)C1O (stereo not given)
inactive: [1] 2% | [2] -1.75% | [3] 9.7% | [4] -6.8% | [5] 13.9% | [6] 13.8%

Nc1ccc(Cc2cc([N+](=O)[O-])cc([N+](=O)[O-])c2)cc1
inactive: [1] 3.15% | [2] -1.75% | [3] 11.4% | [4] -42% | [5] 15.3% | [6] -29.8%

O=C(Cc1ccccc1)NCc1ccco1
inactive: [1] -3.25% | [2] 8.55% | [3] -11.6% | [4] -10.9% | [5] -7.45% | [6] 7.3%

O=C(c1ccccc1)C(c1ccccc1)C(Cl)c1ccccc1 (stereo not given)
inactive: [1] 21.4% | [2] 30.8% | [3] 31.4% | [4] 3% | [5] -3.2% | [6] 19%

NC(=O)Nc1nc2ccccc2[nH]1
inactive: [1] -26.2% | [2] -21.6% | [3] -11.7% | [4] -0.3% | [5] -7.7% | [6] 3.4%

CCOC(=O)c1ccc(NC2Oc3cc4c(cc3C(c3cc(OC)c(OC)c(OC)c3)C2C)OCO4)cc1 (stereo not given)
inactive: [1] -1.6% | [2] -15.5% | [3] -2.65% | [4] 11.4% | [5] -9.8% | [6] -9.55%

Nc1cc(S(=O)(=O)O)c(O)c2c1C(=O)c1c(O)c(S(=O)(=O)O)cc(N)c1C2=O
inactive: [1] -17.6% | [2] -1.75% | [3] -2.55% | [4] -12.8% | [5] -9.35% | [6] -18%

COc1cccc(-c2cc(=O)c3cc(C)cnc3[nH]2)c1
inactive: [1] -17.2% | [2] 3.85% | [3] 4.05% | [4] -2.4% | [5] 18.8% | [6] -13.2%

O=c1[nH]nc(Cc2ccccc2)n1CCO
inactive: [1] 13.2% | [2] 2.65% | [3] 18.1% | [4] 1.3% | [5] 8.9% | [6] -43.4%

c1ccc2c3c([nH]c2c1)CCCC3
inactive: [1] -1.6% | [2] 1.2% | [3] -10.2% | [4] -31.4% | [5] 11.5% | [6] -1.25%

CCOC(=O)/C(SC#N)=C(/N)N1CCCC1
inactive: [1] -12.2% | [2] -43.8% | [3] -4% | [4] 9.95% | [5] 0.75% | [6] -14.2%

CS(=O)(=O)c1ncc(Br)cn1
inactive: [1] 15.6% | [2] -6.85% | [3] 5.45% | [4] 17.1% | [5] 6.4% | [6] 7.75%

C=CCN1C(=O)CS/C1=N/NC(=O)C(O)(c1ccccc1)c1ccccc1
inactive: [1] -19.6% | [2] -47.7% | [3] 6.1% | [4] -25.4% | [5] -24.3% | [6] -4.05%

CCOC(=O)c1ccc(NC(=O)Nc2cc(Cl)ccc2C)cc1
inactive: [1] 38.9% | [2] 8.45% | [3] 16.1% | [4] 6.4% | [5] 36.2% | [6] 25.4%

COc1cc2c3cc1Oc1cc(ccc1O)C[C@@H]1c4c(cc(OC)c(O)c4Oc4ccc(cc4)C[C@@H]3[N+](C)(C)CC2)CC[N+]1(C)C
inactive: [1] -23.2% | [2] -43.1% | [3] -40.4% | [4] 68.6% | [5] -35.6% | [6] 6.7%
